The whole screen tested about 50,000 compounds, of which about 800 (1.6%) showed an effect of 50% or more. Only a selection was taken, and strong results are over-represented in it overall.

Bcl-2-like protein 10 (Homo sapiens), sequence (Q9HD36 whole entry, looked up): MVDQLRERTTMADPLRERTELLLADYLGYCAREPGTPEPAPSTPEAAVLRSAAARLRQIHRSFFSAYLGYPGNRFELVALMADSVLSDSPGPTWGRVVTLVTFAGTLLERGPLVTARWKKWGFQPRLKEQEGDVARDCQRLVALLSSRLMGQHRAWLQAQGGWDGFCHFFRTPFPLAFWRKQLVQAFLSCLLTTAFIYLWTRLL

This assay concerns the target Bcl-2-like protein 10 (Homo sapiens) (UniProt Q9HD36). Nature of the assay: Phenotype converters, Bcl-B/TR3 peptide binding displacement, primary biochemical FP (AID 1240).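 Further: 0% = Bcl-B with tracer peptide and DMSO and 100% = tracer peptide lacking Bcl-B.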 To be noted: GST-Bcl-B / FITC-TR3 peptide fluorescence polarization; stronger effect = higher value; compound at 3.75 mg/L.
Turning to `O=C(CSCC(=O)Nc1ccccc1)NCc1ccco1`, the displacement was found to be -20.8%.
As to `Nc1ccc2[nH]nc3c2c1C(=O)c1ccccc1-3`, the displacement was determined as 104%.
In the case of `O=C(Nc1nccs1)c1ccc2c(c1)OCO2`, the displacement worked out at 32.1%.
With `CCOc1ccc(NC2=C(Cl)C(=O)N(c3ccc(Br)cc3)C2=O)cc1` the figure was -4.8%; with `CC(C)(CNC(=O)c1cccnc1)CNC(=O)c1cccnc1`, 7.9%; with `CCOC(=O)CSc1nnc2c3ccccc3n(CC)c2n1`, -10.4%.
With `CC(=O)Nc1cc(-c2nc3ccccc3s2)ccc1Cl`, the displacement came to 11.6%.
On to `CN(C)c1ccc(/C=c2\sc3nc4ccccc4n3c2=O)cc1`, for which the displacement stood at 107%.
With `N#C/C(=C/C=C/c1ccco1)C(=O)Nc1cccc(Br)c1`, the displacement is 59.3%.
With `COc1cc(/C=N/NC(=O)CSCc2ccc([N+](=O)[O-])cc2)cc(OC)c1OC` the figure was 1.6%; with `COc1cc(/C=c2\sc3nc4ccccc4n3c2=O)cc(I)c1OCCOc1cccc(C)c1`, 10.9%; with `c1ccc2nc3c(cc(N4CCOCC4)c4ccccc43)nc2c1`, 147%.
The result for `CCOC(=O)c1ccc(NC(=O)c2cc(-c3cccs3)nc3ccccc23)cc1` reads 4.7%; that for `COc1ccc(-n2cnc3cc(Nc4nnc(C)c5ccccc45)ccc32)cc1`, 0.8%.
Consider `C=C1CC(C)OC(c2ccccc2O)C1` (centres undefined), for which the displacement is -4.4%.
Turning to `N/C(=N\OC(=O)c1ccc(Cl)c([N+](=O)[O-])c1)c1ccccc1Cl`, the displacement was found to be 1.1%.
The result for `O=C1CC(N2CCN(c3ccccc3)CC2)C(=O)N1c1ccc(I)cc1` (centres undefined) reads -0.8%.
In the case of `O=C1/C(=C\Nc2cc(Cl)ccc2O)CCc2ccccc21`, the displacement came out at 85.9%.
With `CCc1ccccc1NC(=O)/C(C#N)=C/c1cn(CC(=O)Nc2ccccc2)c2ccccc12` the figure was -26.1%; with `Nc1ccc2nn(-c3ccc([N+](=O)[O-])cc3)nc2c1`, -8.4%; with `CCc1cc(C)cc(OCCOc2ccc([N+](=O)[O-])cc2/C=C2/SC(=S)N(C)C2=O)c1`, 20.5%.
Turning to `Nc1nc2nc(C(F)(F)C(F)(F)C(F)(F)C(F)(F)F)cc(=O)n2[nH]1`, the displacement is -1.7%.
With `COC(=O)C1=C(C)N(C)C(=O)/C1=C\c1ccc2c(c1)OCO2` the figure was -0.7%; with `CCn1nnnc1-c1ccc(OC)c(S(=O)(=O)Nc2ccc(Cl)cc2)c1`, 9.3%; with `Cc1cc2nc3s/c(=C/c4ccc5c(c4)OCO5)c(=O)n3c2cc1C`, -11.4%.
Regarding `O=C1OC(Nc2ncccn2)(c2ccccc2)c2ccccc21` (centres undefined), the displacement is -7.3%.
The result for `O=C(COc1ccc([N+](=O)[O-])cc1)NNC(=O)c1ccccc1Cl` reads 11.6%; that for `C/C(=N\NC(=O)COc1ccc(Cl)cc1Cl)c1cccnc1`, 1.9%; that for `Cc1ccc(OCC(=O)O/N=C(\N)c2ccncc2)c(C)c1`, 2.5%.
The result for `COc1ccc(C2=C/C(=C\c3cccc(OC(C)=O)c3)C(=O)O2)cc1` reads 25.4%.
As for `CCN(CC)C(=O)c1cnn(-c2ccccc2)c1NC(=O)c1ccccc1Cl`, the displacement was 9.1%.
Consider `O=C(c1ccco1)N(C(=O)c1ccco1)c1cc(C(F)(F)F)ccc1Cl`, for which the displacement was -3.3%.
Consider `O=C(CCCN1C(=O)/C(=C\c2ccc(F)cc2)SC1=S)Nc1ccccc1O`, for which the displacement is -12.5%.
The result for `COc1ccc(C(=O)CC(Nc2ccc([N+](=O)[O-])cc2)c2ccc(Cl)cc2)cc1` (centres undefined) reads -4.2%; that for `O=C(Nc1ccccc1[N+](=O)[O-])c1c(-c2cnc3ccccc3c2C(=O)Nc2ccccc2[N+](=O)[O-])cnc2ccccc12`, -1.5%.
The result for `O=c1c2ccccc2nc(/C=C/c2c[nH]c3ccccc23)n1-c1cccc([N+](=O)[O-])c1` reads -2.2%.
For `N#CC(C#N)=Cc1cn(CC(=O)Nc2ccccc2)c2ccccc12`, the displacement was determined as -17.6%.
With `N#CC(C#N)=Cc1ccc(-c2ccc(S(N)(=O)=O)cc2)o1` the figure was -0.4%; with `N#C/C(=C\c1cccs1)c1nc(-c2ccc(Br)cc2)cs1`, 5.9%.
In the case of `Cc1n[nH]c(C)c1Sc1ccccc1N=Cc1cc(Cl)cc([N+](=O)[O-])c1O`, the displacement amounted to 117%.
In the case of `CC(=O)Nc1ccc(-c2nc3ccc(C)cc3s2)cc1`, the displacement is -3.9%.
The result for `CCOc1ccc(NC(=O)c2c(N)sc(-c3ccccc3)c2C)cc1` reads -0.3%; that for `Cc1onc(-c2c(Cl)cccc2Cl)c1C(=O)N1CCN(Cc2ccccc2)CC1`, 0.2%; that for `O=C1NC(=O)/C(=C/c2cccnc2)S1`, 12%.
Turning to `O=[N+]([O-])c1cccc(Cl)c1N1CCN(CCO)CC1`, the displacement amounted to 89.3%.
`O=C(NCCCc1ccccc1)c1ccccc1`: the displacement was found to be -1.3%.
For the compound `Cc1c(NC(=O)c2cccs2)cccc1-c1nc2ncccc2o1`, the displacement was 3.8%.
For the compound `Nc1nnc2c(n1)-c1ccccc1C2=O`, the displacement is 1%.
With `CC1=C(C(=O)OC2CCCCC2)C(c2ccc(N(C)C)cc2)NC(=O)N1` (centres undefined) the figure was 99.1%; with `Cc1ccc(-c2nc3ccccc3[nH]2)s1`, 0.7%.
The result for `O=C1CC(c2ccccc2)CC(O)=C1C=Nc1ccc(F)cc1` (centres undefined) reads -1.2%.
With `COc1ccc(C=C2C(=O)N(C)C(=O)N(C)C2=O)cc1O`, the displacement is -7.9%.
With `CCCOc1ccc(Cl)cc1/C=C(/C#N)c1nc2ccc(C)cc2[nH]1` the figure was 15.5%.
Consider `CCOC(=O)C1=C(C)N=c2s/c(=C\c3cc4c(cc3Cl)OCO4)c(=O)n2C1c1cccs1` (centres undefined), for which the displacement is -8.9%.
For the compound `O=C(NCC1CCCO1)c1ccc(F)c2ccccc12` (centres undefined), the displacement amounted to -13.5%.
The result for `CC(=O)NC1=NC(=O)/C(=C/c2ccc(C)cc2)S1` reads 118%; that for `CCc1ccccc1N1C(=O)/C(=C/c2cc(C)n(C)c2C)C(=O)NC1=S`, 8.1%; that for `O=C(N/N=C\c1ccc(Cl)c(Cl)c1)c1cnccn1`, -7.3%.
The result for `O=C(COc1ccc(Cl)cc1)Nc1ccc2c(c1)Cc1ccccc1-2` reads 5.4%.
With `COc1cc(/C=C2\SC(=S)N(CC(=O)N3CCCc4ccccc43)C2=O)cc(OC)c1OC` the figure was 91.5%; with `O=c1cc(C(F)(F)C(F)(F)F)c2cc3c4c(c2o1)CCCN4CCC3`, 66.7%.
For the compound `O=C(Nc1ccc2c(c1)OCCO2)c1cc2ccccc2o1`, the displacement is -6.3%.
As to `O=C(C1=C(O)C(=O)N(c2nncs2)C1c1ccccc1F)c1cccs1` (centres undefined), the displacement is 129%.
With `COc1cccc(CN2CCN(Cc3cc(OC)ccc3OC)CC2)c1` the figure was -9%.
The result for `Cc1cc(=O)oc2cc(OCC(=O)OC(C)C)ccc12` reads 1.9%; that for `Cc1cccc(OCC(=O)O/N=C(\N)c2cccc(C)c2)c1`, -9.8%.
The result for `Cc1cc(/C=N/O)c(C)n1-c1ccc(F)cc1` reads 12.6%; that for `COc1ccc(/C=C(\C#N)c2ccc([N+](=O)[O-])cc2)c(OC)c1`, 110%; that for `CCOc1ccc2ccc(OCC)c(/C=C3/SC(=S)NC3=O)c2c1`, -0.8%.
`N/C(=N/N=C/c1ccc2c(c1)OCO2)c1ccccn1`: the displacement was -7.7%.
With `Cc1ccc(C(=O)NC(NC(=S)Nc2cccc3ccccc23)C(Cl)(Cl)Cl)cc1` (centres undefined) the figure was 54.9%; with `Cc1onc(-c2ccccc2Cl)c1C(=O)Nc1sc(C)c(C)c1C(=O)OC(C)C`, -6.3%; with `COc1cc(/C=C2/SC(=S)N(C)C2=O)ccc1OCCOc1ccc([N+](=O)[O-])cc1`, 74.5%.
`CCOc1ccc(NC(=O)c2cc3cc(OC)ccc3oc2=O)cc1`: the displacement was determined as 13.8%.
In the case of `Cc1nc(C)c(/C(O)=C/c2nc3ccccc3oc2=O)s1`, the displacement worked out at -1.1%.
With `O=c1nc(/C=C/c2cc3c(cc2Br)OCO3)cc(C(F)(F)F)[nH]1` the figure was 115%; with `C=C1CSc2nc(=O)c3c4c(sc3n21)CCC4`, 11.7%.
With `COc1ccc(N(CC(=O)Nc2cccc(Br)c2)S(=O)(=O)c2ccc(C)cc2)c(OC)c1` the figure was -1.5%; with `CC(C)(C)c1ccc(OCC(O)CS(=O)(=O)Cc2ccc(Cl)cc2)cc1` (centres undefined), 8.5%.
The result for `O=C(CSc1ccccn1)Nc1ccc(F)cc1` reads -11.4%.
On to `O=C(NCCCNC(=O)c1cccc(F)c1)c1cccc(F)c1`, for which the displacement was 3.2%.
The result for `Cc1ccc2c(c1)NC(c1ccc(C)o1)C1=C(CC(C)(C)CC1=O)N2` (centres undefined) reads 88.5%; that for `O=C(NN1C(=O)/C(=C/c2ccc(O)cc2)SC1=S)c1ccccc1Br`, -72.2%; that for `Clc1ccc2nc(N/N=C/c3ccc4ncccc4c3)nc(-c3ccccc3)c2c1`, -2.6%.
With `COc1cc(C(=O)NN2C(=O)/C(=C/c3ccc(OC)c(OC)c3)SC2=S)ccc1O` the figure was -28.1%; with `CC(C)C1=NN2C(=N)/C(=C/c3cc(Cl)ccc3OCc3ccccc3)C(=O)N=C2S1`, -7.4%.
As to `Cc1cc(Br)ccc1NC(=O)c1ccc(C)c([N+](=O)[O-])c1`, the displacement stood at 8.6%.
With `COCCN1C(=O)/C(=C/c2ccc(O)c(OC)c2)SC1=S` the figure was -4.4%; with `CCCCc1ccc(-c2csc(/C(C#N)=C/c3ccc(O)c(OC)c3)n2)cc1`, 2.4%.
The result for `CC(=O)c1ccc(NC(=O)c2cnccn2)cc1` reads 37.3%.
Consider `COc1ccc(C2=C/C(=C/c3ccc(OC)c(OC)c3)C(=O)O2)cc1`, for which the displacement was 154%.
With `COc1ccc(/C=C2\SC(=S)N(Cc3ccco3)C2=O)cc1OC`, the displacement is 21.8%.
Regarding `Cc1ccsc1/C=C(\C#N)c1nc(-c2cccc([N+](=O)[O-])c2)cs1`, the displacement stood at 147%.
With `CC1=C(C(=O)Nc2ccccc2)C(c2ccccc2Br)NC(=S)N1` (centres undefined) the figure was -1.9%; with `O=C(CSc1nc2ccccc2s1)Nc1ncccn1`, 57.1%; with `COc1ccc(/C=C2\C=C(c3ccc(Cl)cc3)OC2=O)cc1C`, 0.9%.
With `Cc1cc(C)nc(NS(=O)(=O)c2ccc(NC(=S)NC(=O)c3ccc(Br)cc3)cc2)n1` the figure was 2.6%; with `C=CCOc1ccc(/C=C2\SC(=S)N(c3ccc(OC)cc3)C2=O)cc1OC`, 6.7%.
With `O=C1NC(=Nc2cccnc2)S/C1=C\c1ccc(Br)cc1`, the displacement is 12.1%.
The result for `Cc1cc(/C=C2/SC(=S)NC2=O)c(C)n1-c1ccccc1` reads -39.7%; that for `Cc1ccc(/C(O)=C/c2nc3ccccc3[nH]c2=O)o1`, 130%; that for `O=c1/c(=C/c2ccc3c(c2)OCO3)sc2nc3ccccc3n12`, 69.3%.
In the case of `N#C/C(=C\c1ccc(-c2ccc3c(c2)COC3=O)o1)c1nc2ccccc2[nH]1`, the displacement was determined as 58.6%.
With `Cc1ccc(C(=O)Nc2ccc(S(=O)(=O)N3CCc4ccccc43)cc2)cc1`, the displacement stood at 1.6%.
As to `O=C(COc1ccc([N+](=O)[O-])cc1)Nc1cc(C(F)(F)F)cc(C(F)(F)F)c1`, the displacement is -2.6%.
The result for `CCOC(=O)C1=C(O)/C(=C\c2ccccc2[N+](=O)[O-])N=C1C` reads 15.7%; that for `COc1ccccc1C(=O)Nc1ccc2oc(-c3cccc(C)c3)nc2c1`, 1.6%.
Consider `CC(C)OC(=O)c1c(-c2ccc(F)cc2)csc1N`, for which the displacement is 1.3%.
The result for `COc1ccccc1/C=C1/SC(=Nc2ccc(F)cc2)NC1=O` reads 161%.
